Test results from PubChem BioAssay AID488821 (National Center for Advancing Translational Sciences (NCATS), 2010).
Results filed as inconclusive are left out. Calls of active or inactive are those of the source. Calls follow the shape of the dose curve; as a rule, active = well fitted inhibition curve with a large enough effect; inconclusive = small, poorly fitted or top-dose-only effect, or effect the other way; inactive = flat fitted curve, though single readings scatter.

Assay: Counterscreen Assay for Enhancers of SMN2 Splice Variant Expression: Modulation of SMN1 Expression for Further Probe SAR
Conditions: HEK293 SMN1-luciferase reporter, luminescence, 30-36 h; series mostly up to 46.1 µM; activity change, negative = inhibition: at the top concentration
Source text: NIH Chemical Genomics Center [NCGC] NIH Molecular Libraries Probe Production centers Network [MLPCN] MLPCN Grant: R03 MH084179-01 Assay Submitter (PI): Elliot Androphy NCGC Assay Overview: Spinal muscular atrophy (SMA) is caused by insufficient levels of the survival motor neuron protein SMN. The SMN locus on chromosome 5q13 contains two inverted copies of SMN called SMN1 and SMN2 which are 99% identical at the amino acid level. SMN1 is a fully functional protein and SMN2 skips exon 7 90% of the time. Skipping of exon 7 produces non-functional protein product. 10% of the SMN2 protein includes exon 7 and is fully functional. In the SMA disease state, mutations in the SMN1 locus are the cause of the disease state. Because only 10% of SMN2 is of the fully functional form, it is not sufficient to overcome the deficiency produced by the loss of the SMN1 product. A therapy that either increases the amount of SMN2 product made increases the inclusion of exon 7 has been proposed for the treatment of SMA. We have designed an assay to identify small molecules that can increase the amount of functional SMN2 product by appending a luciferase reporter gene after the native SMN2 gene, such that inclusion of exon 7 in the expressed product places the luciferase sequence in frame, thus generating functional luciferase enzyme. As a counterscreen for nonspecific modulators of expression, we have run compounds through a similar assay that measures expression of an SMN1-luciferase chimera.
NCGC Assay Protocol Summary: This screen utilizes a luciferase reporter gene assay, combining the promoter with the major portion of the native SMN1 cDNA (exons 1 -7, intron 8 , exon 8 fused to luciferase) stably expressed in HEK293 cells. Compounds that increase luciferase signal presumably enhance expression of the functional SMN1 splice variant. Passaging media contained DMEM w/ glutamax (+phenol red) 10% FCS, 1x pen/strep, 200 ug/ml hygro, 1x sodium pyruvate. Assay media contained DMEM w/ glutamax (-phenol red) 10% FCS, 1x pen strep, 1x pyruvate Sequence, Parameter, Value, Description (1) Cells, 5 uL, 2000 cells/well, 1536 TC treated White solid bottom plate (2) Time, 10-12 hours, 37C 5% CO2 (3) Compound, 23 nl, MLSMR Library (4) Control Compound, 23 nL, Sodium butyrate st 4.5mM (final) conc (5) Time, 30-36 hours, 37C 5% CO2 (6) Reagent, 3 ul, One Glo (TM) from Promega (7) Time, 5-15 minutes, Room temp (8) Detector, Viewlux: luminescent read, 60 second integration, high speed 2x binning Keywords: Spinal muscular atrophy, SMA, SMN2, high throughput screening, MLSMR, MLPCN, NIH Roadmap, qHTS and NCGC

| Structure (SMILES) | activity change, negative = inhibition | Potency |
| --- | --- | --- |
| NC(=O)C1CCN(c2nc(-c3ccc(C(F)(F)F)cc3)cs2)CC1 | -27.4% (inactive) | – |
| NC1CCN(c2nc(-c3ccc(Br)cc3)cs2)CC1 | – | 19.4 µM (active) |
| O=C(NCc1ccccc1)C1CCN(c2nc(-c3ccc(Br)cc3)cs2)CC1 | -14.5% (inactive) | – |
| O=C(C1CCN(c2nc(-c3ccc(Br)cc3)cs2)CC1)N1CCNCC1 | 11.6% (inactive) | – |
| NC(=O)C1CCN(c2nc(-c3ccc(OCc4ccccc4)cc3)cs2)CC1 | -12.4% (inactive) | – |
| NC(=O)C1CCN(c2nc(-c3ccccc3Cl)cs2)CC1 | -10.1% (inactive) | – |
| NC(=O)C1CCN(c2ncc(Br)cn2)CC1 | 9.17% (inactive) | – |
| CC(=O)C1CCN(c2ncc(-c3ccc4c(c3)OCCCO4)s2)CC1 | – | 4.87 µM (active) |
| N#Cc1cccc(-c2csc(N3CCC(C(N)=O)CC3)n2)c1 | 6.78% (inactive) | – |
| N#CC1CCN(c2nc(-c3ccc(Br)cc3)cs2)CC1 | -22% (inactive) | – |
| O=C(C1CCN(c2nc(-c3ccc(Br)cc3)cs2)CC1)N1CCOCC1 | -15.1% (inactive) | – |
| CN(C)c1cccc(-c2ccnc(N3CCC(C(N)=O)CC3)n2)c1 | -22% (inactive) | – |
| COc1cc(OC)cc(-c2csc(N3CCC(C(N)=O)CC3)n2)c1 | 13.7% (inactive) | – |
| NC(=O)C1CCN(c2nc(-c3ccc(N)cc3)cs2)CC1 | 7.68% (inactive) | – |
| NC(=O)C1CCN(c2nccc(-c3ccc(Br)cc3)n2)CC1 | – | 12.2 µM (active) |
| Brc1ccc(-c2csc(N3CCNCC3)n2)cc1 | – | 30.7 µM (active) |
| NC(=O)C1CCN(c2nc(-c3cccc(C(F)(F)F)c3)cs2)CC1 | 28.5% (inactive) | – |
| CC(=O)N1CCN(c2nc(-c3ccc(Br)cc3)cs2)CC1 | – | 15.4 µM (active) |
| O=C(NCCc1ccccc1)C1CCN(c2nc(-c3ccc(Br)cc3)cs2)CC1 | -15.8% (inactive) | – |
| CC(=O)Nc1ccc(-c2csc(N3CCC(C(N)=O)CC3)n2)cc1 | 17.6% (inactive) | – |

| Structure (SMILES) | activity change, negative = inhibition | Potency |
| --- | --- | --- |
| Cc1cnc(N2CCC(C(N)=O)CC2)nc1-c1cccc(N(C)C)c1 | 17.8% (inactive) | – |
| Cc1ccc(-c2nnc(N3CCC(C(N)=O)CC3)s2)cc1 | – | 6.14 µM (active) |
| NC(=O)C1CCN(c2nnc(-c3ccc4c(c3)OCCCO4)s2)CC1 | – | 1.54 µM (active) |
| Nc1nc(N)c2c(OCC3CCN(Cc4ccccc4F)CC3)cccc2n1 | – | 19.4 µM (active) |
| NC(=O)N1CCN(c2nc(-c3ccc(Br)cc3)cs2)CC1 | -14.2% (inactive) | – |
| NC(=O)C1CCN(c2nc(-c3ccc4c(c3)OCCCO4)cs2)CC1 | – | 7.72 µM (active) |
| NC(=O)C1CCN(c2nc(-c3ccc4c(c3)CCO4)cs2)CC1 | -6.44% (inactive) | – |
| CC(C)(C)OC(=O)NC1CCN(c2nc(-c3ccc(Br)cc3)cs2)CC1 | -18% (inactive) | – |
| CNC(=O)C1CCN(c2nc(-c3ccc(Br)cc3)cs2)CC1 | -20.8% (inactive) | – |
| CC(C)(C)c1ccc(-c2csc(N3CCC(C(N)=O)CC3)n2)cc1 | -21% (inactive) | – |
| O=C(O)C1CCN(c2ncc(-c3ccc4c(c3)OCCCO4)s2)CC1 | – | 0.244 µM (active) |
| Cc1ccc(-c2cnc(N3CCC(C(N)=O)CC3)s2)cc1 | – | 2.44 µM (active) |
| NC(=O)C1CCN(c2nc(-c3ccc(Oc4ccccc4)cc3)cs2)CC1 | -6.89% (inactive) | – |
| NC(=O)C1CCN(c2nc(-c3cccc(Br)c3)cs2)CC1 | -9.64% (inactive) | – |
| NC(=O)C1CCN(c2nc(-c3cccc([N+](=O)[O-])c3)cs2)CC1 | 9.79% (inactive) | – |
| NC(=O)C1CCN(c2nc(-c3ccccc3)cs2)CC1 | -16.6% (inactive) | – |
| CN(C)c1cccc(-c2cnc(N3CCC(C(N)=O)CC3)nc2)c1 | – | 1.22 µM (active) |
| CC(C)Oc1cccc(-c2cnc(N3CCC(C(N)=O)CC3)s2)c1 | – | 4.87 µM (active) |
| COc1ccc(-c2cnc(N3CCC(C(N)=O)CC3)s2)cc1OC | -10.1% (inactive) | – |
| CN(C)c1cccc(-c2cnc(N3CCC(C(N)=O)CC3)s2)c1 | – | 0.772 µM (active) |
